Results reported in the antibiotic and cytotoxicity screens of Wong et al. (2023).
Hit rate of the full screen: of about 39,000 compounds, about 3,300 (8.5%) were called active. The entries come from a sample that favours actives as a whole.

These compounds were tested on HepG2 (assay: cytotoxicity call (relative viability < 0.9)). Conditions: 10 µM.

SMILES | cytotoxicity call
O=C([O-])Cc1ccccc1.[Na+] | inactive
Clc1ccc(Cl)cc1 | inactive
O=C(NC(=O)c1c(F)cccc1F)Nc1cc(Cl)c(OC(F)(F)[C@@H](F)C(F)(F)F)cc1Cl | inactive
CN1[C@@H]2CC[C@@H]1CC(N)C2 (some centres not stated) | inactive
C[C@@H]1C(=O)NC[C@H]2CN(CC3CC3)C[C@@H]21 | inactive
COc1ccc(C2(CN)CCOCC2)cc1 | inactive
CN1C[C@@H]2C[C@H](C(=O)Nc3cccnc3)[C@@H](C1)O2 | inactive
Cc1nccc2c1[nH]c1cc(O)ccc12 [listing 1 of 2 here] | active
O=C(OC1CC2CCC(C1)[N+]21CCCC1)C(O)(c1ccccc1)c1ccccc1.[Cl-] (configuration not stated) | inactive
OCCN1CC2(CCN(c3nccs3)C2)C1 | inactive
CC[C@@]1(O)C[C@H](O[C@H]2C[C@H](N(C)C)[C@H](O)[C@H](C)O2)c2c(cc3c(c2O)C(=O)c2c(O)ccc(O)c2C3=O)[C@H]1C(=O)OC | active
Cc1noc(C)c1C(=O)N1C[C@@H]2CCN[C@@H]2C1 | inactive
O=C1C2CCN(CC2)C1(CO)CO | inactive
CC1CCC2(NC1)OC1CC3C4CC=C5CC(O)CCC5(C)C4CCC3(C)C1C2C (configuration not stated) | inactive
CCCC(=O)O[C@H]1CN2CC[C@H](O)[C@@H]2[C@@H](O)[C@@H]1O | inactive
NCCc1ccc([N+](=O)[O-])cc1 | inactive
CN(C)C(=O)CN1CCN(C)C(=O)[C@]12CCN(c1ncccn1)C2 | inactive
COc1cccc(C=O)c1OC | inactive
CC12CCC3C(CCC45OC4C(O)=C(C#N)CC35C)C1CCC2O (configuration not stated) | inactive
[NH2][Pt]1([NH2])[O]C(=O)C2(CCC2)C(=O)[O]1 | inactive
CNC(C)(C)Cc1ccccc1.O=S(=O)(O)O | inactive
CNc1ccc2oc(C[C@H]3O[C@@]4(CC[C@H]3C)O[C@H]([C@H](C)C(=O)c3ccc[nH]3)[C@H](C)C[C@H]4C)nc2c1C(=O)O | active
COCCC(=O)N1C[C@H]2CCN[C@H]2C1 | inactive
C[C@]12CC[C@@H]3c4ccc(OC(=O)N(CCCl)CCCl)cc4CC[C@H]3[C@@H]1CC[C@@H]2OP(=O)(O)O | inactive
CC1=NCCN=C(C)C1N1CCOCC1 | inactive
CS(=O)(=O)N1CCO[C@]2(COCCN(Cc3ccncc3)C2)C1 | inactive

SMILES | cytotoxicity call
COc1cc2c(cc1OC)C(C)NCC2 (configuration not stated) | inactive
N[C@@H](CO)Cc1ccccc1 | inactive
CCN1CCN(c2nc(=O)cc(C)[nH]2)CC1 | inactive
Cn1ccnc1N1CCNCC1 | inactive
O=[N+]([O-])c1cc(O)c(O)c([N+](=O)[O-])c1 | inactive
CC[n+]1c(-c2ccccc2)c2cc(N)ccc2c2ccc(N)cc21.[Br-] | active
NC(=O)N1C[C@@H]2C[C@H]1CN2 | inactive
CC(C)(CN)CNc1ccc([N+](=O)[O-])c2cccnc12 | active
CC(=O)N[C@@H]1[C@H](O[C@@H]2O[C@H](C[C@@H](O)[C@H]3O[C@@H](n4ccc(=O)[nH]c4=O)[C@H](O)[C@@H]3O)[C@H](O)[C@H](O)[C@H]2NC(=O)/C=C/CCCCCCCCC(C)C)O[C@@H](CO)[C@H](O)[C@H]1O | active
O=C(O)c1ccc(=O)[nH]c1 | inactive
COc1ccc(CCN)cc1OC | inactive
C[C@H]1CN([C@@H](C)CO)C(=O)CCCn2nncc2CO[C@@H]1CN(C)C(=O)Oc1cccc2ccccc12 | inactive
Cc1ccc(OC(=O)N(C)C[C@H]2OCc3ccccc3-c3c(n(C)c4ccccc34)C(=O)N([C@H](C)CO)C[C@H]2C)cc1 | inactive
CC1OC(OC2CCC3(C=O)C4CCC5(C)C(C6=CC(=O)OC6)CCC5(O)C4CCC3(O)C2)C(O)C(O)C1O (configuration not stated) | active
CC(C)(C)c1o[nH]c(=O)c1C[C@@H](N)C(=O)O | inactive
CN(C)C(=O)N[C@H]1CN[C@H]2CCCO[C@H]21 | inactive
CC(C)Oc1ccccc1CCN | inactive
COc1ccc(OC(=O)N(C)C[C@H]2OCc3ccccc3-c3c(n(C)c4ccccc34)C(=O)N([C@H](C)CO)C[C@@H]2C)cc1 | inactive
CCC(c1cccc(O)c1)C(C)CN(C)C.Cl (configuration not stated) | inactive
CC(C)c1cc2c(c(O)c1O)C1(C(=O)O)CCCC(C)(C)C1CC2 (configuration not stated) | inactive
CC(C)[C@@H](Br)C(=O)NC(N)=O | inactive
C/C=C(\C)C(=O)O[C@H]1C[C@@H](OC(C)=O)[C@@]2(C(=O)OC)CO[C@H]3[C@@H](O)[C@@](C)([C@]45O[C@@]4(C)[C@H]4C[C@@H]5O[C@H]5OC=C[C@@]54O)[C@H]4[C@]1(CO[C@]4(O)C(=O)OC)[C@@H]32 | inactive
N#Cc1cccnc1N1CCNCC1 | inactive
Cc1cccc(N2CCNCC2)n1 | inactive
Cc1nccc2c1[nH]c1ccccc12 [listing 1 of 2 here] | inactive
C1CO[C@H]2[C@@H](C1)CNC[C@H]2N1CCOCC1 | inactive

SMILES | cytotoxicity call
CCCNC(=O)C1=NO[C@]2(CCNC2)C1 | inactive
COc1ccc(OC)c(CN)c1 | inactive
CC(=O)[O][Cd][O]C(C)=O | inactive
OC[C@@H](O)Cc1ccc2c(c1)OCO2 | inactive
CC1OC(OC2CC(O)C3(CO)C4C(O)CC5(C)C(C6=CC(=O)OC6)CCC5(O)C4CCC3(O)C2)C(O)C(O)C1O.O.O.O.O.O.O.O.O (configuration not stated) | active
CC(=O)Nc1ccc(CCN)cc1 | inactive
NC[C@H](CC(=O)O)c1ccc(Cl)cc1 | inactive
NC(=O)c1ccc(N)nc1 | active
Cc1nccc2c1[nH]c1cc(O)ccc12 [listing 2 of 2 here] | inactive
C[C@@H](N)Cc1c[nH]c2ccc(O)cc12 | inactive
O=c1[nH]c2ccccc2n1C1CCN(Cc2ccc(-c3nc4cc5[nH]cnc5cc4nc3-c3ccccc3)cc2)CC1 | active
CN(C)C(=O)Oc1cccc([N+](C)(C)C)c1.[Br-] | inactive
COc1cc2c(cc1OC)C1C(=O)c3ccc4oc(C(C)C)cc4c3OC1CO2 (configuration not stated) | active
CCNC(=O)[C@H]1O[C@H](n2cnc3c(N)ncnc32)[C@@H](O)[C@@H]1O | inactive
O=c1[nH]oc2c1CCNC2 | inactive
O=C(NC[C@H]1CCC2(CCNCC2)O1)C1CC1 | inactive
O.O.O.O=C([O-])C1[O][Sb]2[O]C(=O)C([O]2)C(C(=O)[O-])[O][Sb]2[O]C(=O)C1[O]2.[K+].[K+] (configuration not stated) | active
CC[C@@H](CN)c1ccccc1 | inactive
C[C@@H]1O[C@@H](OC(=O)Cc2ccccc2)[C@H](O)[C@H](O)[C@H]1O | inactive
Cc1nccc2c1[nH]c1ccccc12 [listing 2 of 2 here] | active
NC(=O)c1cn([C@H]2O[C@@H](CO)[C@H](O)[C@@H]2O)c2ncnc(N)c12 | active
OCC(O)C1OC2OC(C(Cl)(Cl)Cl)OC2C1O (configuration not stated) | inactive
NNc1ccn([C@H]2O[C@@H](CO)[C@@H](O)[C@@H]2O)c(=O)n1 | inactive
N#[N+]CC(=O)OC[C@H](N)C(=O)O | inactive
C[C@H](CO)N1C[C@H](C)[C@@H](CN(C)C(=O)Oc2cccc3ccccc23)OCc2cnnn2CCCC1=O | inactive
